PubChem BioAssay AID1159580 (chemical genetic matrix, 2015)
Several values for one entry are separate records, joined by “and”; a condition that tells them apart may be missing. Equal entries are not always repeated. About 2,000 (36%) of roughly 5,500 compounds were called active. About 18% were inconclusive and are not listed. Rule as the data show it: active = normalized growth mostly below about 0.91 (no sharp cut-off); inconclusive = no clear call, values can overlap the other calls; inactive = mostly above about 0.92. The list shows a part of the results.

Experiment: chemical genetic growth profiling, strain panel (AID 1159580);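 also: tested at 20 µM; growth read once vehicle control cultures reached saturation at 30 °C; 1 = growth at the plate median or of vehicle wells; lower values mean less growth of the strain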
Conditions: S. cerevisiae deletion strains, growth OD

Measured: normalized growth

O=C(Nc1ccccc1)Nc1ccccc1
inactive: locus YAL021C, strain ccr4, stronger effect = lower value 0.977 | locus YAL026C, strain drs2, stronger effect = lower value 0.951 | locus YAL030W, strain snc1, stronger effect = lower value 0.992 | locus YBL061C, strain skt5, stronger effect = lower value 0.967 | locus YBR009C, strain hhf1, stronger effect = lower value 0.957 | locus YBR021W, strain FUR4, stronger effect = lower value 0.935 | locus YBR023C, strain chs3, stronger effect = lower value 0.954 | locus YBR171W, strain sec66, stronger effect = lower value 0.954 | locus YBR229C, strain ROT2, stronger effect = lower value 1 | locus YBR231C, strain swc5, stronger effect = lower value 0.942 | locus YBR279W, strain paf1, stronger effect = lower value 0.973 | locus YCL011C, strain gbp2, stronger effect = lower value 0.93 | locus YCL016C, strain dcc1, stronger effect = lower value 0.943 | locus YCL029C, strain bik1, stronger effect = lower value 1.02 | locus YCL069W, strain vba3, stronger effect = lower value 0.983 | locus YCR088W, strain abp1, stronger effect = lower value 0.971 | locus YDL005C, strain med2, stronger effect = lower value 0.956 | locus YDL035C, strain GPR1, stronger effect = lower value 1.1 | locus YDL040C, strain nat1, stronger effect = lower value 0.978 | locus YDL101C, strain DUN1, stronger effect = lower value 0.998 | locus YDL185W, strain tfp1, stronger effect = lower value 0.99 | locus YDL192W, strain arf1, stronger effect = lower value 0.978 | locus YDR001C, strain nth1, stronger effect = lower value 0.968 | locus YDR069C, strain doa4, stronger effect = lower value 0.964 | locus YDR101C, strain arx1, stronger effect = lower value 0.983 | locus YDR137W, strain rgp1, stronger effect = lower value 0.955 | locus YDR150W, strain NUM1, stronger effect = lower value 1.03 | locus YDR159W, strain sac3, stronger effect = lower value 1.04 | locus YDR162C, strain NBP2, stronger effect = lower value 1.1 | locus YDR195W, strain ref2 0.991 | locus YDR297W, strain sur2, stronger effect = lower value 0.969 | locus YDR318W, strain mcm21, stronger effect = lower value 0.989 | locus YDR334W, strain swr1, stronger effect = lower value 0.959 | locus YDR335W, strain msn5, stronger effect = lower value 0.952 | locus YDR388W, stronger effect = lower value 0.991 | locus YDR392W, strain spt3, stronger effect = lower value 0.932 | locus YDR502C, strain sam2, stronger effect = lower value 0.977 | locus YEL003W, strain gim4, stronger effect = lower value 0.977 | locus YEL037C, strain rad23, stronger effect = lower value 0.97 | locus YEL061C, strain CIN8 (second series), stronger effect = lower value 0.97 | locus YER015W, strain faa2, stronger effect = lower value 0.957 | locus YER016W, strain bim1, stronger effect = lower value 0.962 | locus YER110C, stronger effect = lower value 0.967 | locus YER111C, strain swi4, stronger effect = lower value 0.974 | locus YER155C, strain BEM2 (second series), stronger effect = lower value 0.978 | locus YER155C, strain BEM2, stronger effect = lower value 1.01 | locus YER167W, strain BCK2, stronger effect = lower value 1 | locus YFR010W, strain ubp6, stronger effect = lower value 0.987 | locus YGL078C, strain dbp3, stronger effect = lower value 0.98 | locus YGL086W, strain mad1, stronger effect = lower value 0.977 | locus YGL167C, strain pmr1, stronger effect = lower value 0.972 | locus YGL173C, strain kem1, stronger effect = lower value 0.97 | locus YGL227W, strain vid30, stronger effect = lower value 0.967 | locus YGL240W, strain doc1, stronger effect = lower value 0.915 | locus YGL248W, strain PDE1, stronger effect = lower value 1.08 | locus YGL253W, strain hxk2, stronger effect = lower value 0.924 | locus YGR078C, strain PAC10, stronger effect = lower value 1.07 | locus YGR135W, strain pre9, stronger effect = lower value 0.985 | locus YGR252W, strain gcn5, stronger effect = lower value 0.91 | locus YHR013C, strain ard1, stronger effect = lower value 0.945 | locus YHR027C, strain rpn1, stronger effect = lower value 0.967 | locus YHR030C, strain SLT2, stronger effect = lower value 1.01 and 1.02 | locus YHR079C, strain IRE1 (second series), stronger effect = lower value 0.995 | locus YHR079C, strain IRE1, stronger effect = lower value 1 | locus YHR094C, strain hxt1, stronger effect = lower value 0.975 | locus YHR129C, strain ARP1, stronger effect = lower value 0.997 | locus YHR142W, strain chs7, stronger effect = lower value 0.887 | locus YHR200W, strain rpn10, stronger effect = lower value 0.997 | locus YIL066C, strain RNR3, stronger effect = lower value 0.996 | locus YIL125W, strain kgd1, stronger effect = lower value 0.977 | locus YIR030C, strain dcg1, stronger effect = lower value 0.975 | locus YJL092W, strain hpr5, stronger effect = lower value 0.969 | locus YJL095W, strain BCK1 (second series), stronger effect = lower value 0.991 | locus YJL095W, strain BCK1, stronger effect = lower value 1.09 and 1 | locus YJL115W, strain asf1, stronger effect = lower value 0.932 | locus YJL129C, strain trk1, stronger effect = lower value 0.998 | locus YJL134W, strain LCB3, stronger effect = lower value 1 | locus YJL154C, strain vps35, stronger effect = lower value 0.965 | locus YJL164C, strain tpk1, stronger effect = lower value 0.961 | locus YJL166W, strain qcr8, stronger effect = lower value 0.952 | locus YJL168C, strain set2, stronger effect = lower value 0.98 | locus YJL187C, strain SWE1 (second series), stronger effect = lower value 0.99 | locus YJR066W, strain TOR1, stronger effect = lower value 0.95
active: locus YDL074C, strain BRE1, stronger effect = lower value 1.28 [resistant] | locus YIL073C, strain SPO22, stronger effect = lower value 1.38 [resistant]
